Sampled rows, rich in hits. Any-hit rate of the full collection: about 13%.
Shiga inhibitor = blocks Shiga toxin action in Vero cells. Vero cells, Shiga toxin protein synthesis inhibition reporter. inhibition, % at 38.7 µM. 290,000 compounds, 9.2% hits; in the data active = inhibition mostly above about 28%, no sharp cut-off; inactive = mostly below about 43%; note: 0% is about no effect
LASV entry inh = Lassa virus entry inhibition; Lassa virus pseudotype entry inhibition, cell reporter; Potency, µM (titrated, usually from 37.9 µM), for the others: at the top dose activity change, negative = inhibition, actives largely listed as inhibitors; 300,000 compounds, 1.2% hits; AID 540256; calls by dose curve; tested in HEK293 cells; note: potency is the fitted concentration of half-maximal effect; % is set by controls: 0 for no effect and ±100 for the full control effect; nearly all actives have a fitted effect of over 50% in size
Marburg entry inh = inhibitors of Marburg virus binding or cell entry; Marburg virus pseudotyped entry inhibition, cell reporter; Potency, µM (top dose mostly 37.8 µM), for inactives: at the top dose activity change, negative = inhibition, usual class: inhibitors; 300,000 compounds, 1.8% hits; calls by dose curve; tested in HEK293 cells; note: potency is the fitted concentration of half-maximal effect; % is set by controls: 0 for no effect and ±100 for the full control effect
FMDV inh = foot and mouth disease virus antiviral activity | FMDV antiviral cell-based qHTS | Potency, µM (top dose mostly 57.9 µM), for inactives: top-dose activity change, negative = inhibition, usual class: inhibitors | 410,000 compounds, 1.2% hits | AID 1159524; calls by dose curve; tested in HEK293T cells; note: read-out not given here; potency is the fitted concentration of half-maximal effect; % is set by controls: 0 for no effect and ±100 for the full control effect; nearly all actives have a fitted effect of over 45% in size
HCV inhibitor = HCV inhibition | Huh7.5.1 HCVcc-Cre infection, luciferase reporter, 44 h | AID 651820 | 340,000 compounds, 3.4% hits | Potency, µM (titrated, usually from 41.8 µM), for the others: at the top dose activity change, negative = inhibition, hits mostly inhibitors; active = well fitted inhibition curve with a large enough effect; inconclusive = small, poorly fitted or top-dose-only effect, or another doubt; inactive = no such curve, though single readings can be large or run the other way; note: potency is the fitted concentration of half-maximal effect; % is set by controls: 0 for no effect and ±100 for the full control effect
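1,000 cells/well; 4 h culture; + compound; + HCVcc-Cre (~0.5 moi); 44 h; luciferase substrate, RT 15 min; read 15 sec.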
CHX counter = affects cycloheximide protein synthesis inhibition readout, counter-screen; cell reporter, cycloheximide protein synthesis inhibition counterscreen; 300,000 compounds, 12% hits; max response, %; in the data active = max response mostly above about 13%, no sharp cut-off; inactive = mostly below about 14%; note: read at 38.3 µM for the half of the compounds with a filed dose; 0% is about no effect
* = called active by the depositor; ? = inconclusive; / = not tested or not shown; [ ] = remark or other dose.

SMILES | Shiga inhibitor | LASV entry inh | Marburg entry inh | FMDV inh | HCV inhibitor | CHX counter
O=C1C2C3C=CC(c4ccccc4)(C2C(=O)N1c1cccc(Cl)c1)C1C(=O)N(c2cccc(Cl)c2)C(=O)C31 (configuration not stated) | -3 | ? | ? | -28% | 10µM* | -1
O=C(N/C(=C/c1ccco1)C(=O)N1CCCCCC1)c1cccs1 | -4 | ? | -40% | 13% | 14% | -2
CCOC(=O)C(=O)N1CCN(c2nc(-c3ccc(Cl)cc3)cs2)CC1 | / | 8%[46.1 µM] | 1%[46.1 µM] | -12% | 1% | -4
CCc1nc2ccc(C(=O)Nc3cc(-c4ccccc4)ccc3OC)cn2c1N(CC)CCN(C)C | / | / | / | -14% | / | /
Cc1cc(Cl)ccc1OCC(=O)N1CCCN(C(=O)COc2ccc(Cl)cc2C)CC1 | 15 | ? | 15µM* | ? | ? | -1
CCC(c1nnnn1-c1ccc(OC)cc1)N1CCC(n2c(=O)[nH]c3ccccc32)CC1 (configuration not stated) | / | / | / | -20% | / | /
O=C(N/N=C/c1ccccn1)c1ccc([N+](=O)[O-])cc1Cl | / | / | / | 24% | -2% | 28*
Cc1ccc(C(=O)Nc2c3c(nn2C(C)(C)C)CS(=O)(=O)C3)cc1[N+](=O)[O-] | -1 | / | / | 1% | 18% | -7
Cc1ccc(CNC(=O)Cc2ccc(-c3ccccc3)cc2)cc1 | -13 | -30% | ? | 8% | 14% | 7
COc1cc(O)c2c(c1)COC2=O | -10 | 20% | ? | -13% | 6% | -3
Cc1cc(Cl)ccc1OCc1nnc2n1CCCCC2 | 21 | / | / | 2% | 6% | 6
CN1CCN(c2ncc3nc(CCc4ccccc4)c(=O)n(Cc4cccs4)c3n2)CC1 | / | / | / | -10% | / | /
CC(C)CC(=O)N(c1nnc(-c2cccnc2)s1)C1CCCC1 | 15 | -28%[46.1 µM] | -8%[46.1 µM] | 2% | 13% | 11*
COc1cccc(CN2CCN(S(=O)(=O)c3ccc(Cl)s3)CC2)c1 | 32 | 3% | ? | -12% | 1% | 13*
CC(NC(=O)CCc1nnc(Cc2cccc(C(F)(F)F)c2)o1)C1CC1 (configuration not stated) | 92* | 2%[46.1 µM] | ? | 29% | 2% | 53*
Cn1c(=O)n(C)c2cc(NC(=O)c3cc4ccccc4o3)ccc21 | 89* | 0% | 14% | / | ? | 33*
Cc1ccc(Nc2nc(-c3sc(C)nc3C)cs2)cc1 | 58* | / | / | 9% | 5.6µM* | 25*
Cc1cc(C(=O)OCC(=O)N2c3ccccc3CC2C)c(C)o1 (configuration not stated) | 36* | 14% | 3% | 7% | -14% | 12
CC(=O)c1ccc(N2Cc3ccccc3C2=NC(=O)c2cccs2)cc1 | 60* | 7.9µM* | ? | 2% | ? | 26*
C#CCOCCOCCOCCNc1nc(N2CCN(C(=O)[C@H](Cc3ccc(O)cc3)n3cc([C@@H](N)C(C)CC)nn3)CC2)nc(N2CCN(C(=O)[C@H](Cc3cc4ccccc4[nH]3)n3cc([C@@H](N)Cc4ccc(O)cc4)nn3)CC2)n1 (some centres not stated) | 13 | / | / | / | / | -4
COc1ccc2cc(C(=O)C3CCCN(C4CCOCC4)C3)ccc2c1 (configuration not stated) | -11 | 2%[46.1 µM] | 7.9µM* | 2% | -19% | -3
CCCC(=O)Nc1ccc2oc(-c3cccnc3)nc2c1 | 54* | 2% | 0% | 46% | -2% | 25*
COc1cc(NC(=O)c2cc3sccc3n2C)cc(OC)c1 | 81* | ? | ? | 40% | ? | 30*
C(=N\Nc1nc2ccccc2[nH]1)/c1ccc2ncccc2c1 | 58* | ? | ? | 30% | ? | 58*
CCS(=O)(=O)c1ccc(O)c(NC(=O)COc2ccc(C)cc2)c1 | -11 | -3% | 9% | -5% | 31% | 1
SMILES | Shiga inhibitor | LASV entry inh | Marburg entry inh | FMDV inh | HCV inhibitor | CHX counter
CCN(CC)C(=O)Oc1ccc2c(=O)c(-c3ccc(OC)cc3)coc2c1 | 83* | -6% | -2% | / | ? | 45*
COc1ccc(CCC(=O)NNC(=O)Nc2ccc(C(C)=O)cc2)cc1 | -5 | 0.71µM* | 6% | 24% | 3% | 5
COc1ccc(C(=O)NNC2=C(C(=O)C(F)(F)F)CCC2)cc1 | 48* | ? | -29%[46.1 µM] | -20% | -28% | 27*
COC(=O)N/N=C(\C)c1ccc(OC(F)F)cc1 | 80* | 30% | ? | 52% | 21% | 35*
CCCCN(CCCC)CCNC(=O)CSCc1ccc(C)cc1 | 17 | -11%[46.1 µM] | 7.1µM* | ? | -9% | -1
COC(=O)c1ccccc1NC(=O)Nc1ccc(C(=O)N2CCCC2)cc1 | -7 | -11% | ? | -25% | 5% | 2
CC1C(=O)N(Cc2cn(Cc3ccco3)nn2)CCS(=O)(=O)N1Cc1ccc(-c2cccnc2)cc1 (configuration not stated) | / | / | / | -11% | / | /
COCCN1CCN(C(=O)c2ccc3oc(CCCc4ccccc4)nc3c2)CC1 | 112* | 21% | -3%[46.1 µM] | 36% | 1% | 23*
CN(C)CCN(C(=O)c1ccc(Br)s1)c1nc2cc3c(cc2s1)OCCO3 | 68* | 16%[46.1 µM] | -3%[46.1 µM] | 1% | 11% | 44*
CCCN1CC=C2C(C#N)=C(N)C(C#N)(C#N)C(c3cccc(OC)c3OC)C2C1 (configuration not stated) | -3 | -12% | -2% | -16% | ? | 13
Cc1ccc(-c2noc(C3CCCN(C(=O)c4cccc(F)c4)C3)n2)cc1 (configuration not stated) | 19 | / | / | 1% | ? | 22*
Cc1cc(C)cc(SCc2noc(C(=O)NCCCN3CCOCC3)c2C(=O)NCCCN2CCOCC2)c1 | -7 | / | / | -5% | 1µM* | -2
COc1ccc(NC(=O)N(C)C[C@H]2Oc3ccc(NC(=O)Nc4c(C)noc4C)cc3C(=O)N([C@H](C)CO)C[C@H]2C)cc1 | / | / | / | -9% | 15% | /
COc1ccc(-c2cnc(C(O)c3ccc(OC)c(F)c3)[nH]2)cc1 (configuration not stated) | / | / | / | 4% | / | /
COc1cc(C=O)ccc1OCC(=O)Nc1ccc2c(c1)OCO2 | 44* | / | / | 4% | -6% | 20*
CCc1cc2cc(C)ccc2nc1SCC(=O)N1CC(=O)Nc2ccccc21 | -13 | / | ? | -20% | 7.1µM* | -1
CCOC(=O)CNc1cccc(C(F)(F)F)c1 | -2 | 4%[46.1 µM] | 2%[46.1 µM] | -1% | 22% | 6
COc1ccc(/C=C2\C(=O)NC(=O)N(Cc3ccccc3)C2=O)c(OC)c1OC | -10 | / | / | -19% | 15% | 8
CCN(CC)CCCn1c(C)cc2c(c1=O)C(c1cc(OC)c(OC)cc1OC)C(C#N)=C(N)O2 (configuration not stated) | -12 | 3% | 14% | -25% | 7% | -4
O=C1c2cccnc2Nc2ccccc2N1CCCF | 48 | 5% | 29% | -24% | 10% | 4
CSCCC(NS(=O)(=O)c1ccc(Cl)c(Cl)c1)C(=O)O (configuration not stated) | -19 | -3%[46.1 µM] | ? | 1% | 14% | -5
Cc1c(NC(=O)c2cc3ccccc3oc2=O)c(=O)n(-c2ccccc2)n1C | 86* | 23% | 25% | / | 12% | 42*
Cc1nc2ccccc2n1-c1nc(-c2ccco2)cc(C(F)(F)F)n1 | 12 | ? | ? | -6% | 3.2µM* | -5
COc1ccc(N(C(=O)c2cccc(C)c2)S(=O)(=O)c2ccc3c(c2)n(C)c(=O)n3C)cc1 | / | ? | -27%[46.1 µM] | 0.028µM* | / | /
C(=N\Nc1nc2ccccc2[nH]1)/c1ccccn1 | -12 | / | / | 10µM* | -2% | -6

Compound activity as filed in PubChem.
